HT1080-NT tox = kills 2HG-producing HT-1080-NT fibrosarcoma cells; HT-1080-NT fibrosarcoma viability, CellTiter-Glo ATP luminescence, 48 h; Potency, µM (highest dose often 46.1 µM), inactives show at the highest dose activity, negative = less viability, actives largely listed as cytotoxic; hit rate 1.6% among 360,000; AID 686970;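 note: NT is the 2HG producing partner of a matched IDH1 knockdown line; 0% = DMSO-treated cells and -100% = media-only wells without cells; nearly all actives have a fitted effect of over 55% in size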
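HT-1080-NT; 750 cells/well; 5% FBS RPMI; 48 h compound, 37 degrees C; CellTiter-Glo luminescence; curve fitting and curve-class assignment.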
DT40 TDP1 CPT = growth inhibition of DT40 Tdp1-/-;hTDP1 cells with camptothecin (screen for TDP1 inhibitors) | chicken DT40 Tdp1-/-;hTDP1 cells + 20 nM CPT, ATP luminescence, 48 h | Potency, µM (top dose mostly 46.2 µM), without a hit: at the top dose activity change, negative = growth inhibition, usual class: inhibitors | hit rate 12% among 420,000; note: % is set by controls: 0 for no effect and ±100 for the full control effect; nearly all actives have a fitted effect of over 55% in size
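Cell growth measured by CellTiter-Glo luminescence after a minimum 48 h, 37 C compound exposure with 20 nM CPT in Tdp1-knockout DT40 cells stably expressing hTDP1, seeded 400/well; qHTS titration format.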
TGFb SMAD3 inh = TGF-b pathway inhibition | hit rate 1.2% among 410,000 | HepG2 CAGA-GFP TGF-b/SMAD3 reporter, GFP fluorescence, 18 h; TGF-beta stimulated, 500 pg/mL final | Potency, µM (highest dose often 46.1 µM), for inactives: at the top dose activity, negative = inhibition, hits mostly inhibitors; note: % is set by controls: 0 for no effect and ±100 for the full control effect; nearly all actives have a fitted effect of over 65% in size
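GFP signal (ex488/em500-530) from TGF-beta-stimulated HEPG2 CAGA-GFP cells, 500 pg/mL final, 18 h at 37 degrees C in DMEM plus 1% FBS, normalized to unstimulated and DMSO-stimulated controls.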
HT1080 IDH1KD tx = HT-1080 IDH1 knockdown cell toxicity (counter line); HT-1080 IDH1 knockdown viability, ATP luminescence, 48 h; Potency, µM (series often up to 46.1 µM), without a hit: at the top dose activity, negative = toxicity, most hits filed as cytotoxic; hit rate 2% among 360,000; AID 686971;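 note: 0% = DMSO wells and -100% = cell-free medium wells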
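% activity derives from luminescence (CellTiter-Glo), normalised to DMSO and no-cell wells. HT-1080-IDH1KD cells, 750/well, had 48 h compound exposure at 37 °C.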
HepG2 viability = kills HepG2 cells in TGF-b inhibitor counter-screen. HepG2 CAGA-GFP viability, ATP luminescence, 18 h. Potency, µM (series often up to 46.1 µM), inactives show top-dose activity change, negative = cytotoxicity, most hits filed as cytotoxic. hit rate 0.76% among 410,000. AID 588856
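CellTiter-Glo luminescence gave cytotoxicity after 18 hours at 37 degrees C. The cells were HepG2 CAGA-GFP in 1% FBS DMEM, stimulated with 500 pg/mL TGF-beta after compound addition. %Activity was normalised to no-cell wells (complete cell-killing) and DMSO (no toxicity), and curves were fitted and classified.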
TDP1 cell noCPT = qHTS for Inhibitors of human tyrosyl-DNA phosphodiesterase 1 (TDP1): qHTS in cells in absence of CPT; DT40 Tdp1-/- hTDP1 cells, no CPT, ATP luminescence, 48 h; Potency, µM (titrated, usually from 46.2 µM), for inactives: at the top dose activity change, negative = growth inhibition, usual class: inhibitors; hit rate 15% among 420,000; AID 686978, 2013; note: % is set by controls: 0 for no effect and ±100 for the full control effect; nearly all actives have a fitted effect of over 55% in size
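Compound effects on proliferation are scored in DT40 Tdp1-/-;hTDP1 cells in the absence of CPT. ATP levels (CellTiter-Glo luminescence) are recorded after a ≥48 hr, 37 °C incubation.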
Active calls of the source: *; u = inconclusive; x = no result given; ! = a repeat was not active; [ ] = remark or other dose. An excerpt weighted towards active compounds, which were near 17% of everything screened. Calls come from the whole dose curve; as a rule, active = well fitted curve in the direction sought with a large enough effect; inconclusive = small, poorly fitted or top-dose-only effect, or another doubt; inactive = no such curve, though single readings can be large; an effect the other way counts as inactive or inconclusive. Potency is the fitted concentration of half-maximal effect.

SMILES | HT1080-NT tox | DT40 TDP1 CPT | TGFb SMAD3 inh | HT1080 IDH1KD tx | HepG2 viability | TDP1 cell noCPT
COc1cc(NC(=O)Cn2c(=O)n(-c3cccc(C)c3)c(=O)c3c(C)c(C)sc32)cc(OC)c1 | -13% | 21µM* | -2% | -28% | -33% | -29%
Oc1c(CN2CCOCC2)ccc2ccccc12 | -8% | u | 1% | -14% | -1% | u
CCNS(=O)(=O)c1ccc(CCC(=O)N2CCN(c3cccc(Cl)c3)CC2)cc1 | 3% | u | 0% | -17% | -2% | 23µM*
C(=N\NC1=Nc2cccc3cccc1c23)/c1ccccn1 | -20% | 8.2µM* | 2µM* | u | 1% | 9.2µM*
COc1ccc(C(C(=O)Nc2c(C)cccc2C)n2c(=O)c(-c3ccccc3)nc3ccccc32)cc1 (stereo not drawn) | -3% | u | x | -14% | x | u
CN(Cc1ccccc1)C(=O)NC1CCCCC1 | 3% | -5% | u | -1% | 12% | 7%
CC1C=CC(C)C(C(=O)c2ccccc2)C1C(=O)c1ccccc1 (stereo not drawn) | -16% | 13µM* | -12% | -23% | 2% | 23µM*
Cc1c(C(=O)N2CCCCC2)c(S(=O)(=O)NCCc2ccc(Cl)cc2)c(C)n1C | 10% | u | -11% | 0% | -37% | 21µM*
C[C@H]1C(=O)N(C)CCN1C(=O)c1ccc(OC2CCN(CCc3ccccc3)CC2)cc1 | 10% | 0% | -5% | 0% | 0% | 0%
C=CCc1ccc(OCc2ccc(C(=O)Nc3ccc(NC(C)=O)cc3)o2)c(OC)c1 | -7% | u | u | -11% | -34% | 16µM*!
COc1ccccc1Cn1c(SCC(N)=O)nc2c(oc3ccccc32)c1=O | 1% | u | 0% | -1% | 1% | 0%
C[C@@H](c1ncncc1F)C(O)(Cn1cncn1)c1ccc(F)cc1F (stereo partly drawn) | x | -27% | x | x | x | -21%
CN(Cc1cccs1)c1ncnc2sccc12 | -23% | u | -4% | -18% | -13% | 16µM*
CCCS(=O)(=O)N1CCCC(C(=O)NCCOC)C1 (stereo not drawn) | x | 2% | -5% | x | -3% | 0%
Cn1cccc1C(=O)N1CCC[C@@]2(CCN(Cc3ccccc3)C2)C1 | x | -6% | x | x | x | -18%
CS(=O)(=O)CC(=O)Nc1ccc2nc3n(c(=O)c2c1)CCCCC3 | 27% | -10% | 1% | 17% | 10% | -16%
Nc1c(C(=O)NCCN2CCOCC2)c2nc3ccccc3nc2n1-c1ccccc1 | -2% | u | -29% | -1% | -23% | 16µM*
O=C(CSc1n[nH]c(=O)n1C1CC1)NCc1ccccc1 | 0% | 1% | 7% | -3% | -1% | 18%
Cc1ccc(C)n1-c1nnc(N2CCCC(C(=O)NCc3ccc(F)cc3)C2)s1 (stereo not drawn) | x | 18µM* | 0% | x | -5% | 8.2µM*
CC(C)C1C(=O)N(Cc2cn(CCC3OCCO3)nn2)CCS(=O)(=O)N1Cc1ccc(-c2cccc(CO)c2)cc1 (stereo not drawn) | 1% | u | 0% | 12% | -22% | 23µM*
CC(NC(=O)Nc1ccc([N+](=O)[O-])cc1)C(c1ccccc1)N1CCOCC1 (stereo not drawn) | -25% | -27% | -4% | 12% | -4% | u
CC(C)C1=CC2=CC[C@@H]3[C@@](C)(C(=O)O)CCC[C@]3(C)C2CC1 (stereo partly drawn) | x | 4% | x | x | x | -11%
O=[N+]([O-])c1ccccc1Oc1ccc(S(=O)(=O)N2CCOCC2)cc1 | -3%[9.24 µM] | u | -20% | 0% | -61% | 21µM*
CCC(=O)N1CCc2cc(Br)cc(S(=O)(=O)N3CCCC(C(=O)Nc4cccc(Cl)c4C)C3)c21 (stereo not drawn) | x | 15µM* | -39% | x | 4% | 12µM*
O=C(Nc1cccc(S(=O)(=O)NC2=NCCC2)c1)c1cc(-c2ccco2)nc2ccccc12 | -1% | -29% | -29% | -16% | 6% | -29%
SMILES | HT1080-NT tox | DT40 TDP1 CPT | TGFb SMAD3 inh | HT1080 IDH1KD tx | HepG2 viability | TDP1 cell noCPT
Oc1ccccc1-c1nnc2n1CCCCC2 | 5% | 12% | 7% | 3% | -3% | -15%
Cc1ccc(NC(=O)CN(Cc2ccccc2)S(C)(=O)=O)cc1C | 1%[9.24 µM] | -11% | 16% | u | -4% | u
Cc1ccc(CNC(=O)C2CCN(S(=O)(=O)c3cc(-c4noc(C)n4)ccc3C)CC2)cc1 | x | 4.6µM* | u | x | -26% | 2.6µM*
Cc1cc2ccccn2c1C(=O)c1ccc(Cl)c([N+](=O)[O-])c1 | -9% | 21µM* | u | -1% | -15% | u
CCN(CC)S(=O)(=O)c1ccc(O)c(C(=O)OCC(=O)N2CCCc3ccccc32)c1 | 4% | -11% | -2% | 2% | -4% | -2%
CC(=O)c1sc(N/N=C\c2c(O)ccc3ccccc23)nc1C | u | 0.92µM* | u | -24% | -27% | 0.92µM*
CO/N=C/c1ccc(N2CCN(C(=O)c3ccc(Cl)cc3Cl)CC2)c([N+](=O)[O-])c1 | u | 10µM* | -23% | u | -12% | 5.8µM*
Cc1ccc(C(=O)CCc2ccc(N)cc2)cc1 | 2% | -6% | -19% | -7% | -14% | -7%
COc1ccc2c(c1OC)C(Cc1ccccc1)N1CCc3cc4c(cc3C1C2)OCO4 (stereo not drawn) | x | 6µM* | x | x | x | 12µM*
CC(=O)N1CCN(C(=O)c2[nH]c(C(F)(F)F)nc2-c2ccccc2)CC1 | 6% | -4% | u | 20% | -4% | -13%
CCCCc1c(-c2ccc(F)cc2F)ncn1CCc1ccccc1OC | u | 23µM* | x | u | x | 26µM*

Bioassay records (PubChem BioAssay)
